Screening results from PubChem.
A selection: hits, their analogues and other compounds. The true share with any hit is near 21%.
Shiga toxin inh – inhibitors of Shiga toxin in Vero cells; Vero cells, Shiga toxin protein synthesis inhibition reporter; inhibition, % at 38.7 µM; hit rate 9.2% among 290,000; AID 2315; in the data active = inhibition mostly above about 28%, no sharp cut-off; inactive = mostly below about 43%; note: 0% is about no effect
Pf growth 48h – P. falciparum growth inhibition at 48 hours (one generation); P. falciparum luciferase growth in erythrocytes, 48 h; Potency, µM (highest dose often 28.7 µM), inactives show top-dose activity change, negative = inhibition, most hits filed as inhibitors; hit rate 5.9% among 310,000; note: potency is the fitted concentration of half-maximal effect; % is set by controls: 0 for no effect and ±100 for the full control effect
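Luminescence readout; reporter = integrated firefly luciferase in P. falciparum. RBC culture at 2% hematocrit, 0.1% parasitemia final, 37 C/5% CO2; decreased signal taken as growth inhibition.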
Sm TGR block – inhibitors of Schistosoma mansoni thioredoxin glutathione reductase. Q962Y6. purified TGR, DTNB reduction, TNB absorbance 405 nm. Potency, µM (doses to about 114 µM), inactives show at the top dose activity change, negative = inhibition, most hits filed as inhibitors. hit rate 3% among 360,000; note: potency is the fitted concentration of half-maximal effect; % is set by controls: 0 for no effect and ±100 for the full control effect; nearly all actives have a fitted effect of over 60% in size
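TGR 20 nM + NADPH 100 uM (dispensed conc.), cpd preinc 15 min RT; start with NADPH (500 uM addition) then DTNB (15 mM addition). Kinetic TNB absorbance, 405 nm filter. Four-parameter Hill fit across titration.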
NS1 function inh – inhibitors of influenza NS1 protein function. hit rate 0.4% among 270,000. Potency, µM (top dose mostly 46.1 µM), for the others: at the top dose activity, positive = more growth; calls by dose curve; note: potency is the fitted concentration of half-maximal effect; actives are rising curves; nearly all actives have a fitted effect of over 50% in size
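OD600 was taken as the measure of yeast growth restored by compound in an NS1-expressing S. cerevisiae strain. Cells had been washed out of glucose medium and diluted 1:100 into galactose -URA medium, pH 6.0.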
Pf growth 96h – inhibits malaria parasite growth, 96 h | P. falciparum luciferase reporter growth, 96 h | Potency, µM (doses to about 28.7 µM), inactives show at the top dose activity change, negative = inhibition, hits mostly inhibitors | hit rate 6.9% among 320,000; note: potency is the fitted concentration of half-maximal effect; % is set by controls: 0 for no effect and ±100 for the full control effect
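Compounds incubated with erythrocytes infected by luciferase-expressing P. falciparum (2% hematocrit, 0.05% parasitemia final) for 96 hours, 37 C in 5% CO2. Growth inhibition scored as decreased luciferase luminescence.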
Cycloheximide cs – counter-screen hit for Shiga toxin inhibitors, cycloheximide; cell reporter, cycloheximide protein synthesis inhibition counterscreen; max response, %; hit rate 12% among 300,000; in the data active = max response mostly above about 13%, no sharp cut-off; inactive = mostly below about 14%; note: read at 38.3 µM for the half of the compounds with a filed dose; 0% is about no effect
* marks the source's active call; other numbers are inactive results; ? = inconclusive; · = not tested or not shown. Unless noted, calls come from the whole dose curve; as a rule, active = well fitted curve in the direction sought with a large enough effect; inconclusive = small, poorly fitted or top-dose-only effect, or another doubt; inactive = no such curve, though single readings can be large; an effect the other way counts as inactive or inconclusive.

SMILES	Shiga toxin inh	Pf growth 48h	Sm TGR block	NS1 function inh	Pf growth 96h	Cycloheximide cs
COc1ccc(-c2c(C#N)c(N)nc3c2CCCCCC3)cc1OC	-6	·	-7%	6%	-20%	11
Cc1ccc2c(CN3CCOCC3)cc(=O)oc2c1	-8	33%	-4%	-2%	-12%	-2
Cc1sc2nc(CN3CCN(c4ccc(O)cc4)CC3)[nH]c(=O)c2c1C	5	?	?	0%	12µM*	1
Cc1nnc(NC(=O)CSc2nccn2Cc2ccc(Cl)cc2)s1	·	·	0%	·	·	·
COc1ccc(-c2sc3ccccc3c2C#CC2(O)CCCCC2)cc1	5	?	-21%	-40%	0%	8
CCN(CC)c1ccc(NC(=O)C2CCCC2)cc1	·	?	3%	-7%	?	22
Fc1ccc(Cn2cccc2C2=NC(c3ccccc3)CO2)cc1 (centres undefined)	75*	8%	14%	·	?	69*
Cn1cc(/C=C2\SC(=S)N(N3CCOCC3)C2=O)c2ccccc21	-16	-10%	-20%	-1%	45%	-1
COc1ccc(/C=C/C2=CC(C)(C)NC(=S)N2)cc1	14	?	2.5µM*	·	9.3µM*	8
FC(F)(F)c1nnc(-c2ccccc2)nc1Sc1ccccc1	-2	?	?	-17%	13µM*	1
Nc1nc(C23CC4CCC(CC(C4)C2)C3)cs1	10	?	8%	-18%	-4%	-5
Cc1ccc(C)c(NC(=O)CSc2nc3nccnc3c(=O)n2CCc2c[nH]c3ccccc23)c1	·	·	2%	·	·	·
Cc1nc2nncn2c(Nc2ccc(F)cc2)c1C	·	·	1%	·	·	·
Oc1ccccc1-c1cc(C(F)(F)C(F)F)[nH]n1	28*	?	-3%	-24%	16%	22*
O=C(c1cccc(Cl)c1)N1CCCC(c2ccc(Cl)cc2)=N1	-1	?	0%	-2%	3.7µM*	10
COc1ccc(C)cc1NC(=O)CCNC(=O)Cn1cnc2ccccc2c1=O	0	22%	10%	-16%	-22%	-1
CCN(CC)S(=O)(=O)c1ccc(N2CCOCC2)c(NC(=O)c2cccc3ccccc23)c1	-5	?	8%	?	?	-4
Cc1ccc(-c2nonc2NC(=O)c2ccco2)cc1C	·	·	-1%	·	·	·
CSc1nc(C(C)C)ccc1CNC(=O)CC(C)c1ccccc1 (centres undefined)	-9	?	-1%	-3%	15%	-1
Cc1ccc(C(NC(=O)c2cccc(S(=O)(=O)N3CCN(C)CC3)c2)c2ccccc2)cc1 (centres undefined)	·	15µM*	9%	·	?	·
O=C1C=C(c2ccc(-c3ccccc3)c(F)c2)C[C@@H](c2ccc(Cl)cc2)C1	·	25%	-14%	·	?	·
Cc1ccc2nc(Cl)nc(-c3ccccc3)c2c1	-3	4%	-1%	0%	-14%	-2
O=C(Nc1ccccc1Cl)c1ccc(-n2cccn2)c([N+](=O)[O-])c1	42*	5%	?	-7%	?	16
Cc1ccc(/C=N/NC(=O)c2ccncc2)cc1	47	0%	-5%	?	-103%	22*
Cc1ccc(NC(=O)C[n+]2cc(-c3ccccc3)n3c2CCC3)cc1	19	10µM*	5%	4%	2.1µM*	2
Cc1ccc(Cl)cc1N1CCN(S(=O)(=O)c2ccc3c(c2)C(C(C)C)C(=O)N3)CC1 (centres undefined)	·	·	2%	·	·	·
